From the supplement of paper PMC8728848
About 410 targets per protein were measured; listed, in parts, are those with the strongest signals and a random draw of the rest.

Assays:
Test in all cases: glycan array binding signal (z-score within array); higher = stronger binding
Details in all cases: glycan notation: IUPAC condensed, linker removed
Gal(b1-4)GlcNAc6P = target: Gal(b1-4)GlcNAc6P
Procedure, shortened: (§1)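 Negative Z-scores can be read as non-binding. The Z-score is calculated within each array and then averaged across arrays of one protein sequence at different concentrations or buffers and across linkers. Arrays, 3228 in all, were curated from the Consortium for Functional Glycomics database and kept only where the protein sequence was available.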

Gal3S(b1-3)GalNAc = target: Gal3S(b1-3)GalNAc
Procedure, shortened: as §1

Gal6S(b1-4)Glc = target: Gal6S(b1-4)Glc
Procedure, shortened: as §1

[1] = target: GalNAc(b1-4)GlcNAc(b1-2)Man
Procedure, shortened: as §1

Glc(b1-6)Glc = target: Glc(b1-6)Glc
Procedure, shortened: as §1

[2] = target: GlcNAc(a1-4)Gal(b1-4)GlcNAc
Procedure, shortened: as §1

GlcNAc(b1-3)Man = target: GlcNAc(b1-3)Man
Procedure, shortened: as §1

Kdn(a2-3)Gal(b1-4)Glc = target: Kdn(a2-3)Gal(b1-4)Glc
Procedure, shortened: as §1

Kdn(a2-3)Gal(b1-4)GlcNAc = target: Kdn(a2-3)Gal(b1-4)GlcNAc
Procedure, shortened: as §1

[3] = target: Man(a1-2)Man(a1-3)[Man(a1-2)Man(a1-6)]Man
Procedure, shortened: as §1

Man(a1-3)[Man(a1-6)]Man = target: Man(a1-3)[Man(a1-6)]Man
Procedure, shortened: as §1

[4] = target: Man(a1-3)[Man(a1-6)]Man(a1-6)[Man(a1-2)Man(a1-3)]Man(b1-4)GlcNAc(b1-4)GlcNAc
Procedure, shortened: as §1

MurNAc(b1-4)GlcNAc = target: MurNAc(b1-4)GlcNAc
Procedure, shortened: as §1

Neu5Ac(a2-3)Gal = target: Neu5Ac(a2-3)Gal
Procedure, shortened: as §1

[5] = target: Neu5Ac(a2-3)Gal(b1-3)GalNAc(b1-3)Gal(a1-4)Gal(b1-4)Glc
Procedure, shortened: as §1

[6] = target: Neu5Ac(a2-3)Gal(b1-3)GlcNAc(b1-2)Man(a1-3)[GlcNAc(b1-4)][Neu5Ac(a2-3)Gal(b1-3)GlcNAc(b1-2)Man(a1-6)]Man(b1-4)GlcNAc(b1-4)GlcNAc
Procedure, shortened: as §1

[7] = target: Neu5Ac(a2-3)Gal(b1-4)GlcNAc(b1-3)Gal
Procedure, shortened: as §1

[8] = target: Neu5Ac(a2-3)Gal(b1-4)GlcNAc(b1-3)Gal(b1-4)GlcNAc(b1-3)Gal(b1-4)GlcNAc(b1-2)Man(a1-3)[Neu5Ac(a2-3)Gal(b1-4)GlcNAc(b1-3)Gal(b1-4)GlcNAc(b1-3)Gal(b1-4)GlcNAc(b1-2)Man(a1-6)]GalNAc
Procedure, shortened: as §1

[9] = target: Neu5Ac(a2-3)Gal(b1-4)[Fuc(a1-3)]GlcNAc(b1-3)GalNAc
Procedure, shortened: as §1

[10] = target: Neu5Ac(a2-3)[GalNAc(b1-4)]Gal(b1-4)Glc
Procedure, shortened: as §1

[11] = target: Neu5Ac(a2-6)Gal(b1-4)GlcNAc(b1-2)Man(a1-3)[Neu5Ac(a2-6)Gal(b1-4)GlcNAc(b1-2)Man(a1-6)]Man(b1-4)GlcNAc(b1-4)GlcNAc
Procedure, shortened: as §1

[12] = target: Neu5Ac(a2-6)Gal(b1-4)GlcNAc(b1-3)Gal(b1-4)GlcNAc(b1-3)[Neu5Ac(a2-6)Gal(b1-4)GlcNAc(b1-3)Gal(b1-4)GlcNAc(b1-6)]GalNAc
Procedure, shortened: as §1

[13] = target: Neu5Ac(a2-6)Gal(b1-4)GlcNAc(b1-3)[Neu5Ac(a2-6)Gal(b1-4)GlcNAc(b1-6)]GalNAc
Procedure, shortened: as §1

[14] = target: Neu5Ac(a2-6)GalNAc(b1-4)GlcNAc6S
Procedure, shortened: as §1

[15] = target: Neu5Ac(a2-6)GlcNAc(b1-4)GlcNAc(b1-4)GlcNAc
Procedure, shortened: as §1

[16] = target: Neu5Ac(a2-8)Neu5Ac(a2-3)Gal(b1-4)Glc
Procedure, shortened: as §1

[17] = target: Neu5Ac(a2-8)Neu5Ac(a2-3)Gal(b1-4)GlcNAc
Procedure, shortened: as §1

[18] = target: Neu5Ac(a2-8)Neu5Ac(a2-8)Neu5Ac(a2-3)Gal(b1-4)Glc
Procedure, shortened: as §1

[19] = target: Neu5Gc(a2-3)Gal(b1-4)GlcNAc
Procedure, shortened: as §1

B1: CPA (Cicer arietinum) (protein)
chain: MAFSYLNLVLVTLTTLFFLQTTKVKSQKSVSFHITNFTISRPSITLQGTAEFLPNVLLLNDIEHPVFVVGRALYSKPITLWNNKTGKVASFVTSFTFDVQDLKKTVPGHGLVFFLAPSGSEIPFSSDGGNLGVVDGKNAFNRFVGVEFDNFVNSWDPKYSHVGINVNSLISTKTVKWNRVSGELVKVSIVYDSVSTTLTVIVTYKNGQISILSQLVDLKAVLPDTVNIGFSASTTLVSPRQLHNIHSWSFTSTFET
glycan array binding signal (z-score) (Gal(b1-4)GlcNAc6P): 5.14 | glycan array binding signal (z-score) (Gal3S(b1-3)GalNAc): -0.183 | glycan array binding signal (z-score) (Gal6S(b1-4)Glc): 0.138 | glycan array binding signal (z-score) [1]: 1.55 | glycan array binding signal (z-score) (Glc(b1-6)Glc): -0.614 | glycan array binding signal (z-score) [2]: 2.25 | glycan array binding signal (z-score) (GlcNAc(b1-3)Man): -0.558 | glycan array binding signal (z-score) (Kdn(a2-3)Gal(b1-4)Glc): -0.762 | glycan array binding signal (z-score) (Kdn(a2-3)Gal(b1-4)GlcNAc): -0.585 | glycan array binding signal (z-score) [3]: -0.461 | glycan array binding signal (z-score) (Man(a1-3)[Man(a1-6)]Man): -0.635 | glycan array binding signal (z-score) [4]: 4.19 | glycan array binding signal (z-score) (MurNAc(b1-4)GlcNAc): 0.406 | glycan array binding signal (z-score) (Neu5Ac(a2-3)Gal): -0.529 | glycan array binding signal (z-score) [5]: -0.601 | glycan array binding signal (z-score) [6]: -0.065 | glycan array binding signal (z-score) [7]: -0.66 | glycan array binding signal (z-score) [8]: 6.81 | glycan array binding signal (z-score) [9]: -0.322 | glycan array binding signal (z-score) [10]: -0.34 | glycan array binding signal (z-score) [11]: -0.503 | glycan array binding signal (z-score) [12]: 3.34 | glycan array binding signal (z-score) [13]: -0.588 | glycan array binding signal (z-score) [14]: -0.452 | glycan array binding signal (z-score) [15]: 2.61 | glycan array binding signal (z-score) [16]: -0.501 | glycan array binding signal (z-score) [17]: -0.647 | glycan array binding signal (z-score) [18]: -0.579 | glycan array binding signal (z-score) [19]: -0.402
